Test results reported in article PMC7862700, “An all-to-all approach to the identification of sequence-specific readers for epigenetic DNA modifications on cytosine”.

Tests used:
Experiment in all cases: DAPPL (digital affinity profiling via proximity ligation, sequencing); 10 mM Tris-HCl pH 7.5, 50 mM NaCl, 1 mM DTT, 4% glycerol, room temperature, 30 min; GST-TFs on glutathione beads, 16-mer random dsDNA library, 0.1% formaldehyde crosslink after washing; high values mean tight binding
FEV = molecular target: T1, FEV (Homo sapiens, UniProt Q99581 1-238); details: protein: recombinant; tags: N-terminal GST; dsDNA, one strand shown
T1 sequence: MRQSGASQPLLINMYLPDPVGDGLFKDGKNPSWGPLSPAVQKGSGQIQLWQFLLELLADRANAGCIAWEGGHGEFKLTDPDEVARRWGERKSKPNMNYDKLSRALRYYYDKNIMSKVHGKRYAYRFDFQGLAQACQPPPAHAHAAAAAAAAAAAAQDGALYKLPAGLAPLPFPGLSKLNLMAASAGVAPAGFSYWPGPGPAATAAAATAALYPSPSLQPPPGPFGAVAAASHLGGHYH
Outline: (§1)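 Binding signal is each hexamer's read frequency for a factor divided by its frequency in the tag-only sample. The factors were GST-fused human transcription factors from yeast, captured on glutathione beads, DNA-barcoded and pooled with that sample. Pools were incubated with 200 nmole of a random double-stranded 16-mer DNA library in Tris/NaCl/DTT/glycerol buffer at room temperature for 30 min, then washed, crosslinked with 0.1% formaldehyde, proximity-ligated with BsaI/T4 ligase (1 h, 37 °C), PCR-amplified and sequenced on an Illumina NextSeq500.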

ETV5 = ETV5 (Homo sapiens, UniProt P41161 1-510); details: protein: recombinant; tags: N-terminal GST; dsDNA, one strand shown
Sequence of ETV5 (P41161 whole entry): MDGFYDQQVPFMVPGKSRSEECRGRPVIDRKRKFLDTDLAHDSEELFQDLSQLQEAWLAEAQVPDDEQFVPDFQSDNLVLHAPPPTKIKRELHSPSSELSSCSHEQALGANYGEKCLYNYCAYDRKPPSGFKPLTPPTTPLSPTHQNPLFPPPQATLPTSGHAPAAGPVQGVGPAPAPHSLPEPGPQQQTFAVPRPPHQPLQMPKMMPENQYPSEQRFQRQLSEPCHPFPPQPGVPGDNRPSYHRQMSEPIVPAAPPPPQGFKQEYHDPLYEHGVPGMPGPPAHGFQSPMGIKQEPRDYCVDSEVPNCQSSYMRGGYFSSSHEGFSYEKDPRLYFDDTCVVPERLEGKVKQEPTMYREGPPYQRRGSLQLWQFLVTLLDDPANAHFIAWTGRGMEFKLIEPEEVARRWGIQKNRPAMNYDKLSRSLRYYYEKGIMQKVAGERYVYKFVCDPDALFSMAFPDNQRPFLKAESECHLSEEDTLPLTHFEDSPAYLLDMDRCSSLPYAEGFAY
Outline: as §1

HSF1 = HSF1 (Homo sapiens, UniProt Q00613 1-529); details: protein: recombinant; tags: N-terminal GST; chain copies: 3; dsDNA, one strand shown
Sequence of HSF1 (Q00613 whole entry): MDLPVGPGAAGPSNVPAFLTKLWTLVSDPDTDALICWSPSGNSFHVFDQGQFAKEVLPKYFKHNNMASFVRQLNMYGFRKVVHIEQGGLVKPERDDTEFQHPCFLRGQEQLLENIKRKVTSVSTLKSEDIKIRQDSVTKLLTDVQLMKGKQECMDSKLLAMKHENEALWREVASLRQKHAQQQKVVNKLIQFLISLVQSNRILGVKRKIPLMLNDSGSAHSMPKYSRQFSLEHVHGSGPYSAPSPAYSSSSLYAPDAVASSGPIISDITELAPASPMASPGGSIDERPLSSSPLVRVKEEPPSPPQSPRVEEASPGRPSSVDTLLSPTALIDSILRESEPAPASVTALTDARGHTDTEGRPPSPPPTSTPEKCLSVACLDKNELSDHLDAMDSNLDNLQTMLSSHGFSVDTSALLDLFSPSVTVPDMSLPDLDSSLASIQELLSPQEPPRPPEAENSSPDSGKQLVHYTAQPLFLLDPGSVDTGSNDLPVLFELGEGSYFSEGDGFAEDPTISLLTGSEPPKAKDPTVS
Outline: as §1

SPIC = molecular target: T2, SPIC (Homo sapiens, UniProt Q8N5J4 1-248); details: protein: recombinant; tags: N-terminal GST; dsDNA, one strand shown
T2 sequence: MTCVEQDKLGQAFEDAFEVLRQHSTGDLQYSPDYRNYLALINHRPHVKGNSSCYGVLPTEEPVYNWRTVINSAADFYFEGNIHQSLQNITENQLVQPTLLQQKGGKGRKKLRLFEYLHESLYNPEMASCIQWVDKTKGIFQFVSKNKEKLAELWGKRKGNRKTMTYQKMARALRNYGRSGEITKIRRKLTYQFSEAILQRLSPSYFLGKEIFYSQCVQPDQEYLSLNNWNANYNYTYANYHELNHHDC
Outline: as §1

ELF4 = ELF4 (Homo sapiens, UniProt Q99607 1-663); details: protein: recombinant; tags: N-terminal GST; dsDNA, one strand shown
Sequence of ELF4 (Q99607 whole entry): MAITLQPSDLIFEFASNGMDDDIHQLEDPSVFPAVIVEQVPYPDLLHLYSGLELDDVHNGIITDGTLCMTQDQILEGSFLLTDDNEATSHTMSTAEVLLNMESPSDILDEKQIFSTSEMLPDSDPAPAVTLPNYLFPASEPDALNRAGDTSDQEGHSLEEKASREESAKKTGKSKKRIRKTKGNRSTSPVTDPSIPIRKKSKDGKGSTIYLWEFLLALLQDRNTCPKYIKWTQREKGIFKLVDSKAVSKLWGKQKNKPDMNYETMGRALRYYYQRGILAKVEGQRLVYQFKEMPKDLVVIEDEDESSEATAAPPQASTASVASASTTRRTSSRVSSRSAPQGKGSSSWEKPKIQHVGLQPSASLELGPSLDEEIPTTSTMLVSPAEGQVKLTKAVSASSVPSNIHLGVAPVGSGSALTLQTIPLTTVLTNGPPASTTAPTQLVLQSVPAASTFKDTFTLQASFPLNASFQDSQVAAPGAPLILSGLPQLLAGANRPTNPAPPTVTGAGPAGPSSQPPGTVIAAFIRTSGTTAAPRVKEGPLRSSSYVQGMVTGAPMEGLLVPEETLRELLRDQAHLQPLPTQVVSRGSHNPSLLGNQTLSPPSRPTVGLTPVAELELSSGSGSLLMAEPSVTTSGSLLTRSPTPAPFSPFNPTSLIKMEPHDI
Outline: as §1

ELK4 = molecular target: T3, ELK4 (Homo sapiens, UniProt P28324-2 1-405); details: protein: recombinant; tags: N-terminal GST; dsDNA, one strand shown
T3 sequence: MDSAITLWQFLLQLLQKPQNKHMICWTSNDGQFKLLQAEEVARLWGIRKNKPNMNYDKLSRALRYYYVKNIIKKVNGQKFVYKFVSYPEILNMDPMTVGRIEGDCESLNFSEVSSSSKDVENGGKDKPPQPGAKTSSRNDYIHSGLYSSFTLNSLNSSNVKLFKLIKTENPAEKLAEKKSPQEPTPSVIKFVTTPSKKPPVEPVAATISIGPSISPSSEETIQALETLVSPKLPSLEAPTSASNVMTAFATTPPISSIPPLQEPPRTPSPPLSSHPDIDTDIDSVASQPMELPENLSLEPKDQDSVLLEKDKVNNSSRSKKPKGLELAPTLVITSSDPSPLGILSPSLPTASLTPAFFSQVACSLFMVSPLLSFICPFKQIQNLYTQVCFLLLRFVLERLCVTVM
Outline: as §1

ETV2 = molecular target: T4, ETV2 (Homo sapiens, UniProt O00321 1-342); details: protein: recombinant; tags: N-terminal GST; dsDNA, one strand shown
T4 sequence: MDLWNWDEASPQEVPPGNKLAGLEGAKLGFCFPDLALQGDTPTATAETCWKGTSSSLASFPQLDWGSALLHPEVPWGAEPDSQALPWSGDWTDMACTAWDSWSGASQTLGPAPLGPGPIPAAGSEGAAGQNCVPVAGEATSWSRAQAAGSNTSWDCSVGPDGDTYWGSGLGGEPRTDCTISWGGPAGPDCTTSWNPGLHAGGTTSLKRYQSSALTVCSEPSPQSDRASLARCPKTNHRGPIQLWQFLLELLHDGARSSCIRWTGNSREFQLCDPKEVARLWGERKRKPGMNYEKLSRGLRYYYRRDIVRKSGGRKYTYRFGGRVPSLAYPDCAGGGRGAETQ
Outline: as §1

ELF3 = molecular target: T5, ELF3 (Homo sapiens, UniProt P78545 1-371); details: protein: recombinant; tags: N-terminal GST; dsDNA, one strand shown
T5 sequence: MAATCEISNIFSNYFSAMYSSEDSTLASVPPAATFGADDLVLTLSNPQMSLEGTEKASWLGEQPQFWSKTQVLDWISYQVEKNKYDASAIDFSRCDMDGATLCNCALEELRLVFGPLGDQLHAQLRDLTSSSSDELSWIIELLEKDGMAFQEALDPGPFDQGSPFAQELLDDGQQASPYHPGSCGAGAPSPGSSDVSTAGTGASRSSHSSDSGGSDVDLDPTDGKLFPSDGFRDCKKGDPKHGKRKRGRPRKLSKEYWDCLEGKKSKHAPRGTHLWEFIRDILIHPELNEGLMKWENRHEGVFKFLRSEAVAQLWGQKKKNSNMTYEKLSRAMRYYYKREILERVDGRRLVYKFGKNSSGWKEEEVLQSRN
Outline: as §1

CRX = CRX (Homo sapiens, UniProt O43186 1-299); details: protein: recombinant; tags: N-terminal GST; dsDNA, one strand shown
Sequence of CRX (O43186 whole entry): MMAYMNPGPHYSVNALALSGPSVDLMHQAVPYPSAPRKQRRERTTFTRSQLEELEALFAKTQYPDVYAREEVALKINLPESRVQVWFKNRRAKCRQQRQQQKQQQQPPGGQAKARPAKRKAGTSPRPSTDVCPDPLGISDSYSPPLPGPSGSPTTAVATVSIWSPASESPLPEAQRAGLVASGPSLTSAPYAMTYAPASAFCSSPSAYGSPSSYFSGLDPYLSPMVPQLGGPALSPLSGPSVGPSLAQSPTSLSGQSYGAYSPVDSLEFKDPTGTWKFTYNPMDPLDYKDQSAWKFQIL
Outline: as §1

ETV1 = ETV1 (Homo sapiens, UniProt P50549 1-477); details: protein: recombinant; tags: N-terminal GST; dsDNA, one strand shown
Sequence of ETV1 (P50549 whole entry): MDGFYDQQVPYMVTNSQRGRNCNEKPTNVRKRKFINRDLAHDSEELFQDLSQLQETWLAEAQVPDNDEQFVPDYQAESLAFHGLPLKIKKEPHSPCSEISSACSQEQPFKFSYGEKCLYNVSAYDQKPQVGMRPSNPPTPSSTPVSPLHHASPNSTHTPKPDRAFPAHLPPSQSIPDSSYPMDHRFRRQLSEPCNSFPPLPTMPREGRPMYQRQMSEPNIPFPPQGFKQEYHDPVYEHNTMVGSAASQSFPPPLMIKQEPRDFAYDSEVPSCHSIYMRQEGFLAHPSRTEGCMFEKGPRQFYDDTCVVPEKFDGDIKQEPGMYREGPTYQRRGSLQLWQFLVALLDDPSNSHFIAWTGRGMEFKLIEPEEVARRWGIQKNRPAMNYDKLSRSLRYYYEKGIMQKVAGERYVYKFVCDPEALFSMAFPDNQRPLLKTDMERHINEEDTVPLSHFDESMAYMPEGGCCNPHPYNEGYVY
Outline: as §1

ERF = molecular target: T6, ERF (Homo sapiens, UniProt P50548 1-548); details: protein: recombinant; tags: N-terminal GST; dsDNA, one strand shown
T6 sequence: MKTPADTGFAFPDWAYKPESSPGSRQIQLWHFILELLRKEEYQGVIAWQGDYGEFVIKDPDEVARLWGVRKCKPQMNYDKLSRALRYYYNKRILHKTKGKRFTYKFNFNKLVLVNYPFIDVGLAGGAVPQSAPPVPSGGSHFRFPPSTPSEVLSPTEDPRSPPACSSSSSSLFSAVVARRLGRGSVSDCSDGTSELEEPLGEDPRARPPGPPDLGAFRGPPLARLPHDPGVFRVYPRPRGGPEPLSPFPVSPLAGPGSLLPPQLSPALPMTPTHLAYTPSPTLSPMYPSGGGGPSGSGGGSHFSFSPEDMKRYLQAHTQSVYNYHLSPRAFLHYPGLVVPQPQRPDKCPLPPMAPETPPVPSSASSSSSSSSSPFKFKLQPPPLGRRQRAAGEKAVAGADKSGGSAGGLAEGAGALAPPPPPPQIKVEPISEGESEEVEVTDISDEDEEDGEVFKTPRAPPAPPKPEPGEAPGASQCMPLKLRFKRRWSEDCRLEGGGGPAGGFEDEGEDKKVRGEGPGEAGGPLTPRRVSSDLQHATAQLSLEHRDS
Outline: as §1

ETV3L = molecular target: T7, ETV3L (Homo sapiens, UniProt Q6ZN32 1-361); details: protein: recombinant; tags: N-terminal GST; dsDNA, one strand shown
T7 sequence: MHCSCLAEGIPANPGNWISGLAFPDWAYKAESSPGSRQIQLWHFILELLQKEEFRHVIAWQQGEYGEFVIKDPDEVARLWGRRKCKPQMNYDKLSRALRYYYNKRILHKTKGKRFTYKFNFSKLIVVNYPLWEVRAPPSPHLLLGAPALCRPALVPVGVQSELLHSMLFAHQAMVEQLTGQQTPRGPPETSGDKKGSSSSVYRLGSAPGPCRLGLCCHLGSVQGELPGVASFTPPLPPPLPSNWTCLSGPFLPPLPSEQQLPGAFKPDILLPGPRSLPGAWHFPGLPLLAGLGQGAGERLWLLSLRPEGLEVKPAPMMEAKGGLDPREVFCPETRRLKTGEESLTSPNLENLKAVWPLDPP
Outline: as §1

ETS2 = molecular target: T8, ETS2 (Homo sapiens, UniProt P15036 1-469); details: protein: recombinant; tags: N-terminal GST; dsDNA, one strand shown
T8 sequence: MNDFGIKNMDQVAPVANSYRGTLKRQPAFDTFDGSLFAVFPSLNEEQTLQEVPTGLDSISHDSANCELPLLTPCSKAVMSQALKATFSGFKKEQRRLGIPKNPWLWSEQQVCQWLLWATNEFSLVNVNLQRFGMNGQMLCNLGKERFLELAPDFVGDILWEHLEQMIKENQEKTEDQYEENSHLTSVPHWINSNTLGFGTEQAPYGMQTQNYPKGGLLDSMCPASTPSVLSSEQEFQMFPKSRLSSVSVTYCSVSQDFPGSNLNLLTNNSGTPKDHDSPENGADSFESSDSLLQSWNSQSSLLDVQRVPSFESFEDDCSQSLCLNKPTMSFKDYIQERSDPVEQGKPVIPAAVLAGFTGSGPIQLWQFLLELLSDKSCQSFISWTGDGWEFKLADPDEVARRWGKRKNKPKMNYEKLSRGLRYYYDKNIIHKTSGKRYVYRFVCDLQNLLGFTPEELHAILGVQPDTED
Outline: as §1

SPDEF = molecular target: T9, SPDEF (Homo sapiens, UniProt O95238 1-335); details: protein: recombinant; tags: N-terminal GST; dsDNA, one strand shown
T9 sequence: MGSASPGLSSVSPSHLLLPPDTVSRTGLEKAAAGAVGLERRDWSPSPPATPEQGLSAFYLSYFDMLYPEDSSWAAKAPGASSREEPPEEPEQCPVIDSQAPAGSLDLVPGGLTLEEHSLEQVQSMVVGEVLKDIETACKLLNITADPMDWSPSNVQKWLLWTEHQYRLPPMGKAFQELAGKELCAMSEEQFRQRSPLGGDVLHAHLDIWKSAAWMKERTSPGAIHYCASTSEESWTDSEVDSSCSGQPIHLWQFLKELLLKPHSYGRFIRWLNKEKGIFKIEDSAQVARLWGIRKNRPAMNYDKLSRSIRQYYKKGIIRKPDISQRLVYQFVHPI
Outline: as §1

ETV7 = molecular target: T10, ETV7 (Homo sapiens, UniProt Q9Y603 1-341); details: protein: recombinant; tags: N-terminal GST; dsDNA, one strand shown
T10 sequence: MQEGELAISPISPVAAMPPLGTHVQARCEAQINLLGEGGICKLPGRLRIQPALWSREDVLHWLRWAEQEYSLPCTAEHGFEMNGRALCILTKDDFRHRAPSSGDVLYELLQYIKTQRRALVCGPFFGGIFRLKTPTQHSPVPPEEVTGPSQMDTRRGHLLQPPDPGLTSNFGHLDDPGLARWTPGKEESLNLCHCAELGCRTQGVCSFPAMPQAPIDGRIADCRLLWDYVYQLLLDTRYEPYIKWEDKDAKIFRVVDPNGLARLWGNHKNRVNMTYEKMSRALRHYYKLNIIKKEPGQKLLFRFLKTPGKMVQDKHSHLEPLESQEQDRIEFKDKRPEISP
Outline: as §1

ELF5 = molecular target: T11, ELF5 (Homo sapiens, UniProt Q9UKW6-2 1-255); details: protein: recombinant; tags: N-terminal GST; dsDNA, one strand shown
T11 sequence: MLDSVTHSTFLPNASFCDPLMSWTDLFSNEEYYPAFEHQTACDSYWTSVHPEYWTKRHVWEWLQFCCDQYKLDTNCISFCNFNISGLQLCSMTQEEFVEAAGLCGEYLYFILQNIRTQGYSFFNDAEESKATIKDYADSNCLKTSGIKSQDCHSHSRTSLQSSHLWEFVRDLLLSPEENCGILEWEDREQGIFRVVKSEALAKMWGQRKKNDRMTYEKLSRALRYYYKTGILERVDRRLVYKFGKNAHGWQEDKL
Outline: as §1

ETV3 = molecular target: T12, ETV3 (Homo sapiens, UniProt P41162-2 1-143); details: protein: recombinant; tags: N-terminal GST; dsDNA, one strand shown
T12 sequence: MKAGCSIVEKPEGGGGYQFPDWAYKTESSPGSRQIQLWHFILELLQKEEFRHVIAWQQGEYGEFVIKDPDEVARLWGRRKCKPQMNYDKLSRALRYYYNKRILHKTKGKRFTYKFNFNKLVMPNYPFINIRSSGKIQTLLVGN
Outline: as §1

ETV6 = ETV6 (Homo sapiens, UniProt P41212 1-452); details: protein: recombinant; tags: N-terminal GST; dsDNA, one strand shown
Sequence of ETV6 (P41212 whole entry): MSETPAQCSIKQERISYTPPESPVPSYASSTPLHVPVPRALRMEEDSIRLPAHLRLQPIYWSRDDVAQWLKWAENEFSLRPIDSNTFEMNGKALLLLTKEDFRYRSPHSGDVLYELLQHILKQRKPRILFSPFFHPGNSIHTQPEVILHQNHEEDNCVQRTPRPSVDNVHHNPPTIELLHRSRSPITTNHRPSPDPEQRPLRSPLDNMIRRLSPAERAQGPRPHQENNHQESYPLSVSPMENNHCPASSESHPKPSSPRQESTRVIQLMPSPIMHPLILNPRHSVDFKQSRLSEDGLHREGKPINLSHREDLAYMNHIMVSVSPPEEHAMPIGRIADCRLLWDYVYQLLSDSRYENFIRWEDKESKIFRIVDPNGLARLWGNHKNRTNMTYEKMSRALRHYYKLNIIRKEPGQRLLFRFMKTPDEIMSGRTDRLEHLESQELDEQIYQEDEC
Outline: as §1

GTATAA was tested, and the binding signal (FEV) was 1.01 fold enrichment (6-mer frequency, TF over GST control), the binding signal (ETV5) was 1.1 fold enrichment (6-mer frequency, TF over GST control) and the binding signal (HSF1) was 1.16 fold enrichment (6-mer frequency, TF over GST control). The binding signal (SPIC) was 1.07 fold enrichment (6-mer frequency, TF over GST control), the binding signal (ELF4) was 1.05 fold enrichment (6-mer frequency, TF over GST control) and the binding signal (ELK4) was 1.08 fold enrichment (6-mer frequency, TF over GST control). For the same sequence, the binding signal (ETV2) was 1.18 fold enrichment (6-mer frequency, TF over GST control), the binding signal (ELF3) was 1.14 fold enrichment (6-mer frequency, TF over GST control) and the binding signal (CRX) was 1.41 fold enrichment (6-mer frequency, TF over GST control). The binding signal (ETV1) was 1.14 fold enrichment (6-mer frequency, TF over GST control), the binding signal (ERF) was 1.13 fold enrichment (6-mer frequency, TF over GST control) and the binding signal (ETV3L) was 1.14 fold enrichment (6-mer frequency, TF over GST control). For the same sequence, the binding signal (ETS2) was 1.08 fold enrichment (6-mer frequency, TF over GST control), the binding signal (SPDEF) was 1.07 fold enrichment (6-mer frequency, TF over GST control) and the binding signal (ETV7) was 1.11 fold enrichment (6-mer frequency, TF over GST control). For the same sequence, the binding signal (ELF5) was 1.11 fold enrichment (6-mer frequency, TF over GST control), the binding signal (ETV3) was 1.08 fold enrichment (6-mer frequency, TF over GST control) and the binding signal (ETV6) was 1.08 fold enrichment (6-mer frequency, TF over GST control).
